Compound activity (PubChem BioAssay)
AID923: qHTS Assay for Allosteric/Competitive Inhibitors of Caspase-1: Spectroscopic Profiling in AFC Spectral Region | compound fluorescence, AFC spectral region (405/520 nm) | Potency, µM (doses to about 57.5 µM), for the others: at the highest dose fluorescence increase, usual class: activators | AID 923, 2007 | actives 1.1% (n = 75,000); also: potency is read from the fitted curve at half-maximal effect; 0% is about no effect
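Baseline compound fluorescence (AFC region, 405 nm ex/520 nm em) taken from the intercept of kinetic reads with 50 nM caspase-1 and 5 uM Ac-WEHD-AFC; normalized to an on-plate AFC standard curve; compounds titrated up to 57 uM.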
4-MU autofl: compounds fluorescent in 4-MU spectral region. compound autofluorescence, 340/450 nm, 4-MU equivalents; stronger effect = higher value. max dye-equivalent concentration, M. actives 11% (n = 59,000). AID 589; in the data active = max dye-equivalent concentration above about 10 nM; inconclusive = mostly about 1.1 nM to 9.6 nM
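Compounds in 100 mM Tris, pH 8.0, incubated 15 min at room temperature, then fluorescence read at 340 nm excitation/450 nm emission. Signal converted to 4-MU dye-equivalent concentration using an on-plate six-point 4-MU standard curve.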
HSD17B inhib: inhibitors of human HSD17B10 dehydrogenase; actives 7.6% (n = 75,000); Potency, µM (top dose mostly 57.1 µM), for the others: at the highest dose activity change, negative = inhibition, hits mostly inhibitors; recombinant HSD17B10, NADH fluorescence kinetic; Q99714;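 also: the protocol describes HADH2 (HSD17B10) and not the HSD17B4 of the title; potency is read from the fitted curve at half-maximal effect; % is scaled to controls: 0 for no effect and ±100 for the full control effect; nearly all actives have a fitted effect of over 70% in size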
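Activity followed as NADH fluorescence increase (ex 360, em 450 nm) every 30 seconds for 4 min, using final 90 uM beta-hydroxybutyryl CoA and 1 mM NAD+. Recombinant His-tagged enzyme, 20 nM, pH 9.0 Tris buffer, 15 min compound preincubation.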
HADH2 inhib: HADH2 (human) dehydrogenase inhibition; Q99714; recombinant HADH2, NADH fluorescence, beta-hydroxybutyryl-CoA; Potency, µM (top dose mostly 57.1 µM), inactives show top-dose activity change, negative = inhibition, most hits filed as inhibitors; actives 3.4% (n = 73,000); AID 886; also: potency is read from the fitted curve at half-maximal effect; % is scaled to controls: 0 for no effect and ±100 for the full control effect; nearly all actives have a fitted effect of over 60% in size
Target sequence (Q99714 whole entry, looked up, one chain of several): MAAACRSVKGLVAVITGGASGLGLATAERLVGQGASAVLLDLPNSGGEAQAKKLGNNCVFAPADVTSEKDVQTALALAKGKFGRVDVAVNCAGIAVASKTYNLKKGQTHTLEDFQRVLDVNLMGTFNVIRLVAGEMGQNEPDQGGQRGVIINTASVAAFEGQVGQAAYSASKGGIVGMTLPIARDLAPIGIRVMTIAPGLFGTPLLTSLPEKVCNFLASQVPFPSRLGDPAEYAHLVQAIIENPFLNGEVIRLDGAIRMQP
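His-tagged recombinant enzyme from E. coli, 20 nM, preincubated 15 min RT with compound; reaction started with 1 mM NAD+ and 90 uM beta-hydroxybutyryl-CoA in 100 mM Tris-HCl pH 9.0. NADH fluorescence (ex 360/em 450) read over 4 min; last-minus-first difference.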
A350 fluor: A350 region autofluorescence; Compound autofluorescence, 340/450 nm, Alexa 350 dye-equivalents; stronger effect = higher value; max dye-equivalent concentration, M; actives 11% (n = 59,000); in the data active = max dye-equivalent concentration above about 10 nM; inconclusive = mostly about 1.1 nM to 9.6 nM
GBA mod: modulators of human glucocerebrosidase. AID 360. P04062. actives 1.1% (n = 48,000). purified enzyme, resorufin glucoside fluorescence (screen aimed at inhibitors), 20 min. Potency, µM; in the data active = potency below about 15 µM; inconclusive = mostly about 16 µM to 33 µM;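 also: potency is read from the fitted curve at half-maximal effect; the screen sought inhibitors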
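Normal human glucocerebrosidase (0.2 nM final) was assayed with resorufin β-D-glucopyranoside (30 uM final) in 50mM citric acid/KH2PO4, 10mM sodium taurocholate, 0.01% tween-20, pH 5.9. Compounds were titrated; fluorescence (Ex 548, Em 600) read after 20 min at RT.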
An asterisk follows results filed as active; i = inactive; ? = inconclusive; / = no result shown; [ ] = remark or other dose. Compounds with a hit are over-represented: about 13% of the library has one in this group of screens. Unless noted, calls follow the shape of the dose curve; as a rule, active = well fitted curve in the direction sought with a large enough effect; inconclusive = small, poorly fitted or top-dose-only effect, or another doubt; inactive = no such curve, though single readings can be large; an effect the other way counts as inactive or inconclusive.

SMILES	AID923	4-MU autofl	HSD17B inhib	HADH2 inhib	A350 fluor	GBA mod
NNC(=O)[C@@H](O)[C@H](O)[C@H](O)CO	2.3%[11.5 µM]	i	7.1%[11.4 µM]	5.3%[11.4 µM]	i	/
CCc1nc(SCC(=O)Nc2cc(C)on2)c2c(C)c(C)sc2n1	-1.0%	3.76e-08M*	-2.3%	-1.7%	4.17e-08M*	>76.9
CC(N=Cc1cccc(O)c1O)c1ccccc1 (stereo not given)	3.0%	/	-27.7%	3.98µM*	/	/
COC(=O)[C@@]1(Cc2ccc(F)cc2)[C@H]2c3cc(C(=O)N(C)C)n(CCF)c3C[C@H]2CN1C(=O)c1ccccc1	2.5%	/	8.8%	6.3%	/	/
COc1ccc(-n2c(CSc3nc(C)cc(C)n3)nnc2SCC(=O)Nc2nccs2)cc1	0.9%	1.51e-08M*	5.2%	13.8%	1.43e-08M*	>76.9
CCCCCCN(CCCCCC)C(=O)Cc1c(-c2ccc(Cl)cc2)[nH]c2ccc(Cl)cc12	2.7%	/	31.6µM*	-4.2%	/	/
Cc1ccc(S(=O)(=O)N[C@H]2COC(=O)[C@@H](C)COC(=O)C/C=C\[C@H]2C)cc1	2.2%[11.5 µM]	/	5.5%[11.4 µM]	-3.6%[11.4 µM]	/	/
CCCCNC(=O)CC1N=C2c3ccccc3N=C(SCC(=O)Nc3cccc(C)c3)N2C1=O (stereo not given)	-2.7%	1.39e-08M*	-8.5%	-7.0%	1.34e-08M*	>76.9
COC(=O)c1[nH]c2cccc(OC)c2c1NC(=O)CCN1CCN(c2cccc(Cl)c2)CC1	-1.6%	1.37e-08M*	25.1µM*	-25.6%	?	>76.9
CN1CC(=O)N/C1=N\C(=O)Nc1ccc2c(c1)N(C)C(=O)CS2	-0.7%	i	-22.4%	-5.9%	i	>76.9
CCc1nnc(NC(=O)CSc2nc3ccccc3s2)s1	0.6%	i	31.6µM*	?	i	?
COc1ccccc1NC(=O)N(Cc1cc2cc(OC)c(OC)cc2[nH]c1=O)CC1CCCO1 (stereo not given)	-1.8%	1.03e-07M*	25.1µM*	?	9.15e-08M*	>76.9
Cc1ccc2[nH]c3c(NCCN4CCOCC4)ncnc3c2c1	/	i	/	/	?	/
CCn1c(=N)n(CCOc2ccc(OC)cc2)c2ccccc21	-0.7%	i	5.7%	3.4%	i	6.9*
O=C(NCCN1CCOCC1)c1ccc2c(c1)ncn2C1CCCCC1	0.1%	i	-1.7%	1.0%	i	14.7*
CCCOc1ccc(C(=O)Nc2ccc(N3CCN(C(C)=O)CC3)cc2)cc1	-0.1%	i	12.5%	-12.3%	i	?
CC(C)=CCCC(C)NC(=O)NC1CCCCC1 (stereo not given)	-0.1%	i	4.4%	-0.9%	i	>76.9
N#CCCn1c(=O)cnc2cnc(Nc3ccccc3)nc21	4.0%	?	?	-8.1%	?	/
CCc1cc2ccccc2nc1SCC(=O)Nc1cc(C)on1	0.3%	i	?	7.9%	i	>76.9
COC(=O)c1[nH]c2cccc(OC)c2c1NC(=O)CCN1CC(C)CC(C)C1 (stereo not given)	-1.5%	1.52e-08M*	31.6µM*	-5.8%	?	>76.9
O=C1c2cccc3cccc(c23)C(=O)N1c1cccnc1	1.7%	1.4e-07M*	25.1µM*	25.1µM*	1.34e-07M*	/
O=C(OCCN1C(=O)c2ccccc2C1=O)c1cc(=O)[nH]c2ccccc12	-1.5%	?	79.8%	12.2%	1.3e-08M*	>76.9
N#Cc1c(SCC(=O)O)nc(N2CCCCC2)c2c1CCCC2	/	i	/	/	i	/
COc1ccc(CCN(Cc2cc3cc(C)ccc3[nH]c2=O)C(=O)N2CCCC2)cc1OC	1.0%	i	-25.6%	7.4%	i	>76.9
CCN(CC)CCNC(=O)CCCCn1c(=S)[nH]c2c([nH]c3ccc(OC)cc32)c1=O	-0.9%	2.75e-08M*	25.1µM*	?	3.04e-08M*	i
COc1ccc2[nH]c(=O)c(CN(CC3CCCO3)C(=O)Nc3ccccc3OC)cc2c1 (stereo not given)	0.5%	7.62e-08M*	?	-8.1%	7.09e-08M*	>76.9
COc1ccc(CCNC(=O)c2c(O)c3c([nH]c2=O)CCCC3)cc1OC	-0.1%	?	-4.1%	-9.5%	?	>76.9
Cc1ccc(-n2ncc3c(NCCCOC(C)C)ncnc32)c(C)c1	/	3.19e-08M*	/	/	3.22e-08M*	/
